Reference: PubChem BioAssay AID1159580 (chemical genetic matrix, 2015)
Among all 5,500 compounds or so, about 2,000 (36%) were called active. Inconclusive results (about 18%) are left out. Rule as the data show it: active = normalized growth mostly below about 0.91 (no sharp cut-off); inconclusive = no clear call, values can overlap the other calls; inactive = mostly above about 0.92. The list shows a part of the results.

Experiment: chemical genetic growth profiling, strain panel (AID 1159580);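 also: tested at 20 µM; growth read once vehicle control cultures reached saturation at 30 °C; 1 = growth at the plate median or of vehicle wells; lower values mean less growth of the strain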
Conditions: S. cerevisiae deletion strains, growth OD

Measured: normalized growth

N[C@H]1CONC1=O
inactive: locus YAL013W, strain DEP1, hits give low values 1.01 | locus YAL040C, strain CLN3, hits give low values 1.08 | locus YCL061C, strain MRC1 (second series), hits give low values 0.995 | locus YDR363W, strain ESC2, hits give low values 0.995 | locus YER002W, strain NOP16, hits give low values 0.988 | locus YJR075W, strain HOC1, hits give low values 1.02 | locus YNL153C, strain GIM3, hits give low values 0.955 | locus YNL175C, strain NOP13, hits give low values 0.986 | locus YNL197C, strain WHI3, hits give low values 1.02 | locus YNL224C, strain SQS1, hits give low values 0.994 | locus YNL322C, strain KRE1, hits give low values 1.01 | locus YOR083W, strain WHI5 (second series), hits give low values 0.993 | locus YPL055C, strain LGE1, hits give low values 0.992
